# From PubChem BioAssay AID1851 (National Center for Advancing Translational Sciences (NCATS), 2009)
# Values joined by “and” are separate entries in the source; they are usually repeats but may differ in a detail not shown here. Equal values may be shown once. About 2,600 (16%) of roughly 16,000 compounds were called active. Inconclusive results (about 20%) are left out. This is one part of a sample in which actives are shown more often than they occur. The call rests on the fitted dose curve; in most records, active means well fitted curve in the direction sought with a large enough effect; inconclusive means small, poorly fitted or top-dose-only effect, or effect the other way; inactive means no such curve, though single readings can be large or run the other way. Where a structure was tested more than once in an assay, its records may differ in their call.
# Biological target: Cytochrome P450 2D6 (Homo sapiens) (UniProt P10635)
# Sequence (P10635 whole entry, looked up): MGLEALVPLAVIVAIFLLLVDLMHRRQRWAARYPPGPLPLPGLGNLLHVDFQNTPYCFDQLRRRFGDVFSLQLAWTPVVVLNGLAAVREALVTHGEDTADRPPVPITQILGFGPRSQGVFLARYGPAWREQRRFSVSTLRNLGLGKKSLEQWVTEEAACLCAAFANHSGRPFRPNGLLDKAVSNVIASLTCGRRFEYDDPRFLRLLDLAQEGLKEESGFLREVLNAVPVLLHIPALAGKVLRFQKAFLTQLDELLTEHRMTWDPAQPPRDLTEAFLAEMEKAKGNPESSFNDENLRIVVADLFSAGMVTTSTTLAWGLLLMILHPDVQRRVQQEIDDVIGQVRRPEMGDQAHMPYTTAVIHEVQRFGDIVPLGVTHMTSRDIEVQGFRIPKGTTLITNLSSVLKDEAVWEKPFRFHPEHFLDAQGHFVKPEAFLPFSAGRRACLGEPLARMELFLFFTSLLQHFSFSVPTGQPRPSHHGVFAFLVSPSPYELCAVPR
# Experiment: Cytochrome panel assay with activity outcomes
# Conditions: recombinant CYP, pro-luciferin dealkylation, luminescence, p450-cyp2d6; series mostly up to 57.1 µM
# On the % scale 0 is the no-effect control and ±100 the full control effect.
SMILES,AC50,"activity, negative = inhibition"
CC[N+](CC)(CC)CCOc1cccc(OCC[N+](CC)(CC)CC)c1OCC[N+](CC)(CC)CC,inactive,
CCCN(CCC)[C@@H]1CCc2cccc(O)c2C1,3.16 µM (active) and inactive and 794 nM (active),
Cc1cc2c(C(F)(F)F)cc(=O)oc2c2c1NCCC2,inactive,
O=P(O)(O)CCP(=O)(O)O,,10.1% [at 11.4 µM] (inactive)
COc1ccccc1N1CCNCC1,inactive,
O=C(Oc1ccccc1)N1CCC2(CCN(Cc3nccs3)CC2)CC1,inactive,
COCOc1ccc(Br)cc1C(=O)/C=C\c1ccc2c(c1)OCO2,3.16 µM (active),
CCN1C[C@]2(COC(=O)c3ccccc3N3C(=O)C[C@H](C)C3=O)CC[C@H](OC)[C@@]34[C@@H]5C[C@H]6[C@H](OC)[C@H]5[C@](O)(C[C@@H]6OC)[C@@](O)([C@@H](OC)[C@@H]23)[C@@H]14,inactive,
N[C@H](CCl)C(=O)O,inactive,
CC(=O)[C@]1(O)CC[C@@H]2[C@H]3C[C@@H](C)C4=CC(=O)CC[C@@]4(C)[C@H]3[C@@H](O)C[C@]21C,,1.26% [at 11.4 µM] (inactive)
C[C@@H]1O[C@@H](O[C@H]2C[C@@H](O)[C@]3(CO)[C@@H]4[C@@H](O)C[C@]5(C)[C@H](C6=CC(=O)OC6)CC[C@@]5(O)[C@H]4CC[C@@]3(O)C2)[C@H](O)[C@H](O)[C@@H]1O,inactive,
C[C@@]12CC[C@H](O)C[C@@H]1CC[C@H]1[C@H]2CC[C@@]2(C)[C@@H](C3=CC(=O)OC3)CC[C@]12O,inactive,
C=Cn1ccnc1P(=S)(c1nccn1C=C)C1CCCCC1,inactive,
Cc1cccc(N2C(=O)NC(=O)/C(=C\c3cnn(-c4ccccc4)c3)C2=O)c1,inactive,
[N-]=[N+]=NCC(=O)c1c[nH]c(=O)[nH]c1=O,,8.7% [at 11.4 µM] (inactive)
Cn1cnc(CCN)c1,inactive,
N#Cc1ccc(CN2CCC3(CC2)CCN(C(=O)Oc2ccccc2)CC3)cc1,inactive,
C[C@@H]1O[C@H]1P(=O)(O)O,inactive,
CCCCc1ccc(C(=O)O)nc1,inactive,
CC(=O)[C@@H]1CC[C@@H]2[C@@H]3CCC4=CC(=O)CC[C@@]4(C)[C@H]3CC[C@]21C,,-11.4% [at 25.6 µM] (inactive)
COc1cc2c(cc1OC)[C@@H]1C(=O)c3ccc4c(c3O[C@@H]1CO2)C=CC(C)(C)O4,0.0631 µM (active),

SMILES,AC50,"activity, negative = inhibition"
C/C=C1\C[C@H](C)[C@@](O)(CO)C(=O)OCC2=CCN3CC[C@@H](OC1=O)[C@@H]23,,8.82% [at 25.6 µM] (inactive)
C[C@H](Br)C(=O)N[C@H](CO)C(=O)O,,5.11% [at 11.4 µM] (inactive)
Oc1ccc2[nH]cc(CCCCN3CC=C(c4ccccc4)CC3)c2c1,inactive,
COC[C@H]1OC(=O)c2coc3c2[C@@]1(C)C1=C(C3=O)[C@H]2CCC(=O)[C@@]2(C)C[C@H]1OC(C)=O,inactive,
O=C(Cn1ncc2ccsc2c1=O)N1CCC2(CC1)OCCO2,inactive,
CC[N@+]1(C)CCC[C@@H](OC(=O)C(O)(c2ccccc2)c2ccccc2)C1,5.01 µM (active),
Clc1cnc(Oc2ccc(Oc3ncc(Cl)cc3Cl)cc2)c(Cl)c1,inactive,
Cc1c([C@@H](C)[C@H]2NC[C@H](C)C[C@@H]2O)ccc2c1C[C@@H]1[C@H]2CC=C2C[C@@H](O)CC[C@@]21C,,9.78% [at 11.4 µM] (inactive)
Nc1nc(N)c(N=Nc2ccc([As](=O)(O)O)c(O)c2)c(N)n1,,12.7% [at 11.4 µM] (inactive)
CCCN(CCC)[C@H]1CCc2c(F)ccc(O)c2C1,631 nM (active) and 1.58 µM (active),
C(=NC12CN3CN(CN(C3)C1)C2)c1cccs1,inactive,
C[C@@]12C(=O)OC(=O)[C@@]1(C)[C@H]1CC[C@@H]2O1,inactive,
CC[C@@]1(O)C(=O)OCc2c1cc1n(c2=O)Cc2cc3ccccc3nc2-1,inactive,
CCSCC[C@H](N)C(=O)O,,2.98% [at 11.4 µM] (inactive)
CC1CN=C(Nc2cccc3ccccc23)S1 (configuration not stated),11.2 µM (active),
COc1ccc2c(c1)[C@]13CCCC[C@@H]1[C@H](C2)N(C)CC3,2.51 µM (active),
CN(C)[C@@H]1C(=O)C(C(N)=O)=C(O)[C@]2(O)C(=O)C3=C(O)c4c(O)cccc4[C@@](C)(O)[C@H]3[C@H](O)[C@@H]12,,0.652% [at 25.6 µM] (inactive)
CC(C)c1ccc(C(c2c(O)c3ccccc3oc2=O)c2c(O)c3ccccc3oc2=O)cc1,,2.43% [at 11.4 µM] (inactive)
CN1[C@@H]2CC[C@H]1CC(OC(=O)c1cc(Cl)cc(Cl)c1)C2 (some centres not stated),0.00794 µM (active),
CC(C)CNCCc1ccccn1,,-13.8% [at 11.4 µM] (inactive)
CCN1C[C@@]2(COC)[C@H]3[C@@H](OC)[C@H]4C1[C@@]3([C@H](OC)C[C@@H]2O)[C@H]1C[C@@]2(O)[C@@H](OC(=O)c3ccccc3)[C@@H]1[C@@]4(OC(C)=O)[C@H](O)[C@@H]2OC,inactive,

SMILES,AC50,"activity, negative = inhibition"
O=C(c1ccccc1)[C@H]1[C@H](c2ccccc2[N+](=O)[O-])N1C1CCCCC1 (some centres not stated),,-1.09% [at 11.4 µM] (inactive)
c1ccc(CCCCN2CCC(c3ccccc3)CC2)cc1,0.0398 µM (active),
Cc1cc(C(C)(C)C)cc(C)c1CC1=NCCN1,31.6 µM (active) and 3.98 µM (active),
CC(C)C(=O)Nc1ccc([N+](=O)[O-])c(C(F)(F)F)c1,,-17.2% [at 25.6 µM] (inactive)
Cc1cc(NC(=O)CCC(=O)N2CCC3(CC2)OCCO3)no1,inactive,
NNC(=O)c1ccc(O)cc1,inactive,
O[Si@](CCCN1CCCCC1)(c1ccc(F)cc1)C1CCCCC1,0.501 µM (active),
NN=C(N)N,inactive,
c1ccc2nc(N3CCNCC3)ccc2c1,inactive,
CNC(C)Cc1ccccc1Sc1ccc(O)cc1 (configuration not stated),3.16 µM (active),
C=C(C)[C@H]1CC[C@]2(CO)CC[C@]3(C)[C@@H](CC[C@H]4[C@@]5(C)CC[C@@H](O)C(C)(C)[C@@H]5CC[C@@]43C)[C@H]12,inactive,
C[C@@H](COc1ccccc1)N(CCCl)Cc1ccccc1,1.58 µM (active),
O=C(c1ccccc1F)c1cn(Cc2ccccc2)c2ccccc12,inactive,
C[N+](C)(C)CC#CCN1CCCC1=O,inactive and 3.98 µM (active),
CCc1ccccc1NC(=O)NC1CC2CCC(C1)N2Cc1cccs1 (configuration not stated),6.31 µM (active),
O=C(Oc1ccccc1)N1CCC[C@@]2(CCN(C(c3ccccc3)c3ccccc3)C2)C1,5.01 µM (active),
C=C1CC[C@H](O)C/C1=C/C=C1\CCC[C@]2(C)[C@H]1CC[C@H]2[C@@H](C)CCCC(C)C,,3.42% [at 25.6 µM] (inactive)
N#Cc1ccc(CN2CC[C@@]3(CCCNC3)C2)cc1,inactive,
O=C1CCCN1CC#CCN1CCCC1,inactive and 7.94 µM (active),
CC(C)C(=O)CP(=O)(O)O,,-4.98% [at 11.4 µM] (inactive)
COC(=O)[C@@H]1[C@@H]2C[C@H]3c4[nH]c5cc(OC)ccc5c4CCN3C[C@@H]2C[C@H](OC(=O)/C=C\c2cc(OC)c(OC)c(OC)c2)[C@H]1OC,,-13.1% [at 25.6 µM] (inactive)

SMILES,AC50,"activity, negative = inhibition"
O[C@@H](c1cc(-c2ccccc2)nc2c1ccc1ccccc12)[C@@H]1CCCCN1,3.16 µM (active),
O=c1cccc2n1CC1CNC[C@H]2C1,inactive,
CCN(CC)C(=O)N[C@H]1C[C@H]2c3cccc4[nH]cc(c34)C[C@@H]2N(C)C1,0.0398 µM (active),
COCCCN1Cc2ccccc2C1=N,12.6 µM (active),
O=c1cc(-c2ccc(O)c(O)c2)oc2cc(O)cc(O)c12,,-1.91% [at 25.6 µM] (inactive)
CN1CC[C@@]2(CCCN(C(=O)Oc3ccccc3)C2)C1,inactive,
CCCCCCCCCCCCCC(=O)O[C@H]1[C@@H](C)[C@@]2(O)[C@@H](C=C(CO)C[C@]3(O)C(=O)C(C)=C[C@@H]23)C2C(C)(C)[C@]21OC(C)=O (some centres not stated),inactive,
O=P(Nc1c(Cl)cccc1Cl)(c1ccccc1)c1nc2c(s1)CCCC2 (configuration not stated),inactive,
c1ccc(CN2CCC3(CCNCC3)CC2)cc1,inactive,
COc1ccccc1CC1C(=O)C2CCN1CC2 (configuration not stated),11.2 µM (active),
O=C(c1ccncc1)N1CCC2(CC1)CN(Cc1ccccc1)C2,6.31 µM (active),
C[C@]12N[C@H](Cc3ccccc31)c1ccccc12,inactive,
Cc1noc(C)c1C(=O)N1CCC2(CCCN(CC(C)C)C2)CC1,12.6 µM (active),
O=c1c(O)c(-c2cc(O)c(O)c(O)c2)oc2cc(O)cc(O)c12,inactive,
CCOC(=O)Cn1cc(C(=O)c2ccccc2F)c2ccccc21,inactive,
O=C1C=C2C=C[C@H]3C[C@@]2(O1)[C@H]1CCCCN31,inactive,
COc1ccc(C2SCC(=O)Nc3c2c(C)nn3C2CCOC(C)(C)C2)cc1 (configuration not stated),inactive,
C[C@@]12CC[C@H](O)C[C@@H]1CC[C@H]1[C@@H]2C[C@@H](O)[C@]2(C)[C@@H](C3=CC(=O)OC3)CC[C@]12O,inactive,
Cc1cc(Cc2cc(C)c(N)cc2N)c(N)cc1N,,-18.6% [at 11.4 µM] (inactive)
